# Only a sample is shown.
# aSyn UTR act = Activators via SNCA 5'UTR binding, MLPCN | alpha-synuclein 5'UTR reporter, activators screen | activity score, % (tested at 7.5 µM), hits read low | actives 7.1% (n = 300,000) | AID 1814; in the data active = activity score below about -60%
# * = called active by the depositor.
SMILES,aSyn UTR act
CCNC(=S)Nc1ccc(-c2nc3ccccc3[nH]2)cc1,-161*
O=C(Nc1cccc(-c2ccc(N3CCOCC3)nn2)c1)c1ccccc1,-80*
CN(C)c1ccc(N=Cc2nc(-c3ccccc3)oc2OC(=O)c2cccc(Cl)c2)cc1,-146*
CCOc1cc(C2c3c(n[nH]c3C)C(=O)N2c2ccc(Br)cc2)ccc1O (configuration not stated),-62*
S=c1sc2c(Cl)ncnc2n1-c1ccccc1,93
COc1ccc(C(=O)/C=C/c2ccc(F)cc2)c(OC(=O)c2ccc([N+](=O)[O-])cc2)c1,-122*
NS(=O)(=O)c1cccc(NC(=O)c2cc3ccccc3o2)c1,-71*
CCCc1cc(C(=O)NNC(=S)Nc2cccc(C)c2)cs1,-101*
Clc1ccc(-c2cc3ccccc3[nH]2)cc1,-218*
CN(C)S(=O)(=O)c1cccc(C(=O)Nc2ccc(Cl)cn2)c1,-116*
C/C(=N\n1nnnc1Nc1ccccc1)c1ccc(N)cc1,-124*
Clc1ccccc1-c1nc(-c2cccnc2)no1,-104*
C#CCSc1nnc(-c2sc(-c3ccccc3)nc2C)n1C,-67*
C=CCn1c(SCC(=O)Nc2ccc(F)cc2F)nnc1-c1cnccn1,-107*
Cc1ccc(-n2nc3c([n+]2[O-])CCc2c-3no[n+]2[O-])cc1,-141*
COc1cc(Cl)ccc1OCc1cc(C(=O)NC(C)Cc2cccnc2)no1 (configuration not stated),-97*
Fc1cccc(Cl)c1CN1CCN(c2nc3ccccc3s2)CC1,-198*
CCCc1c(C)c2ccc(OCC(C)=O)cc2oc1=O,-143*
COc1ccc2[nH]c(=O)c(CN(c3ccccc3OC)S(=O)(=O)c3ccccc3)cc2c1,-69*
Cc1nc(-c2cc(-c3ccc(Cl)cc3)no2)cs1,-137*
Cc1ccccc1C(=O)NCCSc1ccccc1,-111*
COc1ccc2c(c1)C(=O)c1ccccc1CO2,-242*
CCC(C)NC(=O)Cc1c(C)c2cc3c(cc2oc1=O)OC(C)(C)CC3 (configuration not stated),-118*
O=C(Nc1nc(-c2ccc(Cl)cc2)cs1)C1CCCO1 (configuration not stated),-90*
Cc1cccc(C(=O)NC(=S)Nc2ccc(N3CCOCC3)cc2)c1,-66*
SMILES,aSyn UTR act
Cc1ccc(N=Nc2ccc(O)c(/C=N\NC(=O)c3ccc(N)cc3)c2)cc1C,58
CC1(C)C=Cc2cc(-c3coc4cc(O)cc(O)c4c3=O)cc(O)c2O1,-149*
O=C(Nc1ccc2c(c1)OCO2)c1c(F)cccc1F,-125*
COc1ccc(-c2nsc(SCC(=O)Nc3ccc4c(c3)OCO4)n2)cc1,-109*
CCCc1ccc(-c2cc(C(=O)NN3CCOCC3)c3ccccc3n2)cc1,-93*
COc1ccc(/C=N\NC(=O)c2c(C)nc3ccc(Br)cn23)cc1,51
Cc1occc1C(=O)O/N=C(\N)c1ccc(Cl)cc1,-71*
Cc1ccsc1/C=N/Nc1ncc(Cl)cc1Cl,-71*
COc1cc2sc3ccc(-c4ccc5[nH]ccc5c4)cc3c(=O)c2cc1OC,-239*
Cc1cccc(-c2nnc(NC(=O)c3ccco3)s2)c1,-124*
Cc1ccc(O)c(NC(=S)NC(=O)c2ccccc2Cl)c1,-120*
COc1ccc(CNS(=O)(=O)c2cc3c(cc2C)N(C)CCO3)cc1,-65*
N/C(Cc1ccc(Cl)cc1Cl)=N\OC(=O)c1ccccc1F,-72*
O=C(c1cc2c(=O)n3ccccc3nc2s1)N1CCOCC1,-98*
COc1ccc(C)cc1NS(=O)(=O)c1ccc(-c2cnc(C3CC3)o2)cc1,102
O=c1c2ccccc2nnn1CSc1nnc(-c2ccco2)o1,-131*
O=C(NCCc1ccc(F)cc1)c1ccc([N+](=O)[O-])cc1,-78*
COc1cc(SC)ccc1C(=O)Nc1ccc(Br)cn1,101
Nc1nc(-c2cccnc2)nc2sc3c(c12)CCCC3,-122*
Cc1occc1C(=O)Nc1ccc2c(c1)CCC2,-188*
O=C(Nc1ccccc1)Nc1ccc2ccccc2n1,-89*
Cn1nc(-c2ccc(Cl)cc2)c2cc(C(=O)N3CCN(c4ccccc4)CC3)sc21,-65*
Cn1c(C(=O)N2CCc3ccccc3C2)cc2oc3ccccc3c21,-137*
CCOC(=O)COn1c(=O)c(-c2ccc(C)cc2)[n+]([O-])c2ccccc21,-136*
O=C(N/N=C\c1cc2c(cc1Cl)OCO2)c1cccs1,-67*
SMILES,aSyn UTR act
c1ccc(CN2CCN(C3=Nc4cccc5cccc3c45)CC2)cc1,-101*
COc1ccc(Nc2cc(C)c3ccc(O)cc3n2)cc1,-138*
CCc1nnc(NC(=O)CSc2nc(-c3ccc(OC)cc3)ns2)s1,-84*
COc1ccc(Br)c(-c2nnc(CS(=O)(=O)c3ccccc3)o2)c1,-85*
O=C(Nc1ccc2c(c1)OCCO2)c1cc(F)c(F)cc1Cl,-195*
COc1ccc(C2Nc3ccccc3C(=O)N2c2ccc(C)cc2)cc1Cn1nc(C)c([N+](=O)[O-])c1C (configuration not stated),-105*
Cc1cc(C(=O)N/N=C/c2ccc([N+](=O)[O-])s2)n[nH]1,79
COc1ccccc1C(=O)Nc1ccc2c(c1)nc(CCNC(C)=O)n2C,-73*
Cc1csc2nc(CNC(=O)c3ccco3)cn12,-68*
COc1ccc(NC(=O)c2[nH]c(C)c(C(C)=O)c2C)cc1,-193*
Cc1cc(NC(=O)NC(=O)c2ccccc2F)no1,-109*
COC(=O)Cn1c(C)nc2c(sc3nc(C)cc(C)c32)c1=O,-76*
O=C(Nc1ccc2c(c1)OCO2)c1cncc(Br)c1,-191*
CC1=CCC(COC(=O)Nc2ccccc2)CC1 (configuration not stated),-139*
Cn1c(SCC(=O)Nc2ccccc2F)nnc1-c1cccs1,-78*
CS(=O)(=O)Nc1ccc(C2=NN(S(C)(=O)=O)C(c3ccc4c(c3)OCO4)C2)cc1 (configuration not stated),-207*
O=C(c1cc(-c2cccc(Cl)c2)on1)N1CCCC1,-182*
CC(=O)c1ccc(NC(=O)COC(=O)c2ccccc2N=Nc2ccc(N(C)C)cc2)cc1,-101*
Oc1c(C=Nc2ccccc2Cl)[nH]c2ccccc12,-101*
O=c1[nH]c2cc3c(cc2cc1CN(Cc1nnnn1C1CCCC1)C1CCCC1)OCCO3,-79*
Cc1nc(-c2ccc3c(c2)OCCCO3)cs1,-100*
CN=c1scc(-c2ccccc2F)n1/N=C/c1ccc[nH]1,83
COc1ccc(-c2nn(-c3ccccc3)cc2/C=N/NC(=O)c2ccc(Br)o2)cc1,-98*
CCN1CCN(c2cc(C)c3cc(NC(=O)CCC(=O)N4CCN(c5ccccc5OC)CC4)ccc3n2)CC1,-62*
Cc1c(C(=O)N2CCc3ccccc3C2)oc2ccccc12,-98*
SMILES,aSyn UTR act
CCCCn1nnc(N(C(=O)c2cccs2)C(=O)c2cccs2)n1,-89*
Cc1ccc(C(=O)Nc2ncccc2S(=O)(=O)c2ccccc2)cc1,-154*
Cc1cc(NC(=O)c2sc3ccccc3c2O)no1,-64*
CCN1/C(=C\C=C2\C(=O)N(C)C(=S)N2C)Sc2ccccc21,-81*
C/C(=N\N1CCN(Cc2ccccc2)CC1)c1ccco1,-80*
Cc1ccc(C)c(NC(=O)Nc2ccc3c(c2)OCO3)c1,-73*
O=C(Cn1cnc2ccccc2c1=O)c1ccc(OC(F)F)cc1,-73*
COc1cccc(/C=N/n2c(=O)[nH]c3ccccc32)c1OC,-164*
COc1cc(/C=C2\SC(=S)N(Nc3ccccc3)C2=O)ccc1O,-145*
CCc1cc2c(=O)[nH]c(-c3ccccn3)nc2s1,59
COc1ccccc1-c1nnc(Nc2nc3c(OC)cccc3s2)o1,81
CCOC(=O)c1c(C)oc2c(F)c(F)c(F)c(F)c2c1=O,-85*
COc1ccccc1NC(=O)c1nc(S(=O)(=O)Cc2ccccc2)ncc1Cl,71
CC(C)OC(=O)c1cc2ccccc2oc1=O,-66*
Cc1ccc(Nc2cc(C)c3ccc(O)cc3n2)cc1C,-94*

# Assay outcomes deposited in PubChem by Broad Institute.
